Results published in PubChem BioAssay (NCI).
Compounds without any hit were thinned out: in the full panel of roughly 79,000, 15% have a hit. Activity calls are given as the source filed them. No stated cut-off is given here; in the data, active means growth inhibition above about 70%; inactive means the rest.

Columns and labels:
[1] = NCI Yeast Anticancer Drug Screen. Data for the rad52 strain (AID 147);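 further: 0% = growth of vehicle-treated control cultures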; conditions: S. cerevisiae rad52 mutant growth inhibition, active compounds read high
Procedure, shortened: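 Here a repair-compromised yeast strain receives each compound; its growth is then quantified and normalised to vehicle-only controls.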

[2] = NCI Yeast Anticancer Drug Screen. Data for the wt1 strain (AID 149);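 further: 0% = growth of vehicle-treated wt1 cultures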; conditions: S. cerevisiae wt1 strain (SPY 50644) growth inhibition, active compounds read high
Procedure, shortened: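 Readout: yeast growth inhibition, normalised to vehicle controls, in the wt1 strain exposed to test compounds.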

[3] = NCI Yeast Anticancer Drug Screen. Data for the rad50EPP+ strain (AID 151);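 further: 0% = growth of vehicle-treated control cultures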; conditions: S. cerevisiae rad50 mutant strain, active compounds read high
Procedure, shortened: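 Read-out is yeast growth inhibition relative to vehicle; cells used were the rad50EPP+ strain.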

[4] = NCI Yeast Anticancer Drug Screen. Data for the mgt1 strain (AID 153); conditions: S. cerevisiae mgt1 mutant growth inhibition, active compounds read high
Procedure, shortened: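 Measured: inhibition of mgt1 yeast growth by compound, normalized to vehicle-treated cultures.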

[5] = NCI Yeast Anticancer Drug Screen. Data for the rad50 strain (AID 155);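 further: 0% = growth of vehicle-only cultures of the same strain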; conditions: S. cerevisiae rad50 strain growth inhibition, active compounds read high
Procedure, shortened: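 Compounds were tested on a yeast strain with an engineered DNA damage repair alteration; the reported value is growth inhibition normalised to vehicle treatment.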

[6] = NCI Yeast Anticancer Drug Screen. Data for the mec2-1 strain (AID 157); conditions: S. cerevisiae mec2-1 strain, active compounds read high
Procedure, shortened: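 Using mec2-1 yeast: add compound, measure growth, express inhibition versus vehicle-treated cultures.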

[7] = NCI Yeast Anticancer Drug Screen. Data for the rad14 strain (AID 159);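 further: 0% = growth of vehicle-treated control cultures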; conditions: S. cerevisiae rad14 strain growth inhibition, active compounds read high
Procedure, shortened: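 Compound-treated yeast with a defined DNA-repair lesion; growth inhibition normalised to vehicle-treated cultures.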

[8] = NCI Yeast Anticancer Drug Screen. Data for the sgs1 mgt1 strain (AID 161);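 further: 0% = growth of cultures given vehicle only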; conditions: S. cerevisiae sgs1 mgt1 strain, active compounds read high
Procedure, shortened: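 Growth of a repair-deficient yeast mutant was monitored after compound treatment and expressed as inhibition relative to vehicle-treated cultures.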

[9] = NCI Yeast Anticancer Drug Screen. Data for the CLN2oe strain (AID 163);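 further: 0% = growth of vehicle-only control cultures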; conditions: S. cerevisiae CLN2oe strain, active compounds read high
Procedure, shortened: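 Whole-cell yeast growth assay. A strain engineered for altered cell-cycle control received compound, and inhibition relative to vehicle-treated cultures was recorded.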

[10] = NCI Yeast Anticancer Drug Screen. Data for the cln2 rad14 strain (AID 165);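 further: 0% = growth equal to vehicle treated cultures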; conditions: S. cerevisiae cln2 rad14 strain, active compounds read high
Procedure, shortened: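 Yeast strain cln2 rad14, bearing defects in cell cycle control and DNA repair, serves as the test system; values reflect growth inhibition compared with vehicle.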

[11] = NCI Yeast Anticancer Drug Screen. Data for the bub3 strain (AID 167); conditions: S. cerevisiae bub3 mutant strain, active compounds read high
Procedure, shortened: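 Growth of a checkpoint-deficient yeast mutant is measured after compound exposure. Values represent inhibition relative to vehicle.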

[12] = NCI Yeast Anticancer Drug Screen. Data for the wt2 strain (AID 169);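 further: 0% = growth of vehicle-treated yeast cultures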; conditions: S. cerevisiae wt2 strain growth inhibition, active compounds read high
Procedure, shortened: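 Treated yeast vs. vehicle-treated yeast: growth inhibition determined.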

[13] = NCI Yeast Anticancer Drug Screen. Data for the mlh1 strain (AID 171);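 further: 0% = growth of vehicle-treated control cultures of the same strain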; conditions: S. cerevisiae mlh1 strain growth inhibition, active compounds read high
Procedure, shortened: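 A yeast strain with a defined genetic lesion serves as the test organism. Cultures receive compound or vehicle, and growth is measured.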

[14] = NCI Yeast Anticancer Drug Screen. Data for the sgs1 strain (AID 173);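 further: 0% = growth of vehicle-only control cultures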; conditions: S. cerevisiae sgs1 mutant, active compounds read high
Procedure, shortened: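 A genetically defined yeast mutant is incubated with the test compound, and its growth is compared to that of the same strain given vehicle.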

[15] = NCI Yeast Anticancer Drug Screen. Data for the mlh1 rad18 strain (AID 175); conditions: S. cerevisiae mlh1 rad18 strain growth inhibition, active compounds read high
Procedure, shortened: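 Steps: expose repair-defective yeast to compound; measure growth; express inhibition against vehicle-treated controls.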

[16] = NCI Yeast Anticancer Drug Screen. Data for the rad18 strain (AID 177); conditions: S. cerevisiae rad18 mutant growth inhibition, active compounds read high
Procedure, shortened: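 Measured value is growth inhibition of a yeast strain bearing a DNA repair alteration, referenced to vehicle-treated cells.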

[17] = at 5.0 µM (retest, dose inferred, filed as 0.5)
[18] = at 50.0 µM (retest, dose inferred, filed as 5.0)

Measured: growth inhibition

CSC(=S)N/N=C/c1ccccc1
inactive: [1]; at 1.2 µM 10% | [1]; at 3.7 µM 20% | [1]; at 11.0 µM 53% | [1]; at 33.0 µM 67% | [1]; at 100.0 µM 67% | [2]; at 1.2 µM 4% | [2]; at 3.7 µM 11% | [2]; at 11.0 µM 29% | [2]; at 33.0 µM 48% | [2]; at 100.0 µM 43% | [3]; at 1.2 µM -1% | [3]; at 3.7 µM 2% | [3]; at 11.0 µM 16% | [3]; at 33.0 µM 60% | [4]; at 1.2 µM 3% | [4]; at 3.7 µM 2% | [4]; at 11.0 µM 22% | [4]; at 33.0 µM 27% | [4]; at 100.0 µM 39% | [5]; at 1.2 µM 28% | [5]; at 3.7 µM 57% | [5]; [17] 38% | [6]; at 1.2 µM 5% | [6]; at 3.7 µM 13% | [6]; [17] 48% | [6]; at 11.0 µM 10% | [6]; at 33.0 µM 20% | [6]; at 100.0 µM 23% | [7]; at 1.2 µM -1% | [7]; at 3.7 µM -1% | [7]; at 11.0 µM 12% | [7]; at 33.0 µM 22% | [7]; at 100.0 µM 29% | [8]; [17] 26% | [9]; at 1.2 µM -3% | [9]; at 3.7 µM 3% | [9]; at 11.0 µM 14% | [9]; at 33.0 µM 22% | [9]; at 100.0 µM 17% | [10]; [17] 16% | [10]; [18] 21% | [10]; at 50.0 µM 49.3% | [11]; at 1.2 µM 32% | [11]; at 3.7 µM 28% | [11]; [17] 46% | [11]; at 11.0 µM 59% | [11]; at 33.0 µM 60% | [11]; at 100.0 µM 59% | [12]; at 1.2 µM -2% | [12]; at 3.7 µM 2% | [12]; at 11.0 µM 16% | [12]; at 33.0 µM 28% | [12]; at 100.0 µM 37% | [13]; at 1.2 µM 1% | [13]; at 3.7 µM 3% | [13]; at 11.0 µM 25% | [13]; at 33.0 µM 26% | [13]; at 100.0 µM 37% | [14]; at 1.2 µM 0% | [14]; at 3.7 µM 5% | [14]; at 11.0 µM 21% | [14]; at 33.0 µM 44% | [14]; at 100.0 µM 55% | [15]; [17] 48% | [16]; at 1.2 µM 23% | [16]; at 3.7 µM 55%
active: [3]; at 100.0 µM 75% | [5]; at 11.0 µM 82% | [5]; at 33.0 µM 83% | [5]; [18] 86% | [5]; at 50.0 µM 94.6% | [5]; at 100.0 µM 82% | [6]; [18] 76% | [6]; at 50.0 µM 75.8% | [8]; [18] 87% | [8]; at 50.0 µM 75.2% | [11]; [18] 82% | [11]; at 50.0 µM 90% | [15]; [18] 85% | [15]; at 50.0 µM 89.5% | [16]; at 11.0 µM 86% | [16]; at 33.0 µM 86% | [16]; at 100.0 µM 81%

C/C(=N\OCC(O)CNCCSCc1ccccc1)c1ccccc1Cl (stereo unspecified)
active: [1]; at 100.0 µM 80% | [4]; at 33.0 µM 85% | [4]; at 100.0 µM 100% | [5]; at 33.0 µM 77% | [5]; at 50.0 µM 80.9% | [5]; at 100.0 µM 95% | [6]; at 50.0 µM 82.7% | [6]; at 100.0 µM 88% | [7]; at 11.0 µM 85% | [7]; at 33.0 µM 99% | [7]; at 100.0 µM 99% | [8]; at 50.0 µM 87.5% | [9]; at 100.0 µM 75% | [11]; at 33.0 µM 81% | [11]; [18] 73% | [11]; at 50.0 µM 86% | [11]; at 100.0 µM 97% | [12]; at 100.0 µM 81% | [13]; at 33.0 µM 71% | [13]; at 100.0 µM 99% | [14]; at 100.0 µM 97% | [15]; at 50.0 µM 95.3% | [16]; at 33.0 µM 80% | [16]; at 100.0 µM 97%
inactive: [1]; at 1.2 µM 2% | [1]; at 3.7 µM 5% | [1]; at 11.0 µM 26% | [1]; at 33.0 µM 45% | [2]; at 1.2 µM -3% | [2]; at 3.7 µM 0% | [2]; at 11.0 µM 6% | [2]; at 33.0 µM 19% | [2]; at 100.0 µM 40% | [3]; at 1.2 µM -1% | [3]; at 3.7 µM 0% | [3]; at 11.0 µM 2% | [3]; at 33.0 µM 6% | [3]; at 100.0 µM 12% | [4]; at 1.2 µM 4% | [4]; at 3.7 µM 9% | [4]; at 11.0 µM 34% | [5]; at 1.2 µM 12% | [5]; at 3.7 µM -12% | [5]; [17] 40% | [5]; at 11.0 µM 64% | [5]; [18] 69% | [6]; at 1.2 µM 3% | [6]; at 3.7 µM 4% | [6]; [17] 2% | [6]; at 11.0 µM 28% | [6]; at 33.0 µM 50% | [6]; [18] 48% | [7]; at 1.2 µM 30% | [7]; at 3.7 µM 46% | [8]; [17] 30% | [8]; [18] 58% | [9]; at 1.2 µM -3% | [9]; at 3.7 µM 12% | [9]; at 11.0 µM 30% | [9]; at 33.0 µM 47% | [10]; [17] 14% | [10]; [18] 61% | [10]; at 50.0 µM 66.8% | [11]; at 1.2 µM 6% | [11]; at 3.7 µM 25% | [11]; [17] 29% | [11]; at 11.0 µM 54% | [12]; at 1.2 µM -1% | [12]; at 3.7 µM 8% | [12]; at 11.0 µM 11% | [12]; at 33.0 µM 30% | [13]; at 1.2 µM 3% | [13]; at 3.7 µM 4% | [13]; at 11.0 µM 24% | [14]; at 1.2 µM 8% | [14]; at 3.7 µM 17% | [14]; at 11.0 µM 41% | [14]; at 33.0 µM 69% | [15]; [17] 21% | [15]; [18] 41% | [16]; at 1.2 µM 12% | [16]; at 3.7 µM 32% | [16]; at 11.0 µM 55%
